The values below come from the supplement of paper PMC12494721.

Counter-ions that a name gives are not always drawn. Unmarked numbers belong to inactive results.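 The calls were made as follows: for the amine columns active = adjusted P below 0.05 in both replicates with a change the same way and a mean fold change under 0.8 or over 1.25; inactive = the rest.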

One assay deals with Clostridium sporogenes DSM 1664. Nature of the assay: fold change of Tryptamine concentration vs plate DMSO controls (fold change (ratio)); higher = more amine produced, active = hit call of the paper (significant change in both replicates, either direction). The note with it: incubation time: 27 h, anaerobic, 37 °C. A digest of the protocol: (§1)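 Anaerobic mGAM cultures of four gut bacterial strains were grown at 37 °C for 27 h in 80 µL wells, starting at OD 0.1 before 1:1 dilution. Compounds were at 20 µM final (sweeteners 50 µM). Whole cultures were extracted with cold acetonitrile/methanol containing 0.1% formic acid and centrifuged. Amines were quantified by LC–triple-quadrupole MS (dynamic MRM) against external calibration curves and drift-corrected within batch. Each value is the fold change versus plate DMSO controls, averaged over 2 biological replicates.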
As to `CN(C)CCCN1c2ccccc2Sc2ccccc21` [Promazine hydrochloride] (20 µM), the “fold change of Tryptamine concentration” value was 1.1.
Same read-out and setting: next, `CCc1cccc(CC)c1NC(=O)CN(CC(=O)O)CC(=O)O` [Etifenin] (20 µM): 1.02.
As to `CC(Cc1cccc(C(F)(F)F)c1)NCCOC(=O)c1ccccc1` (stereo not drawn) [Benfluorex] (20 µM), the “fold change of Tryptamine concentration” value is 0.988.
On the same count and under the same terms, the value for `Cn1c(=O)c2c(ncn2C)n(C)c1=O` [Caffeine] (20 µM) was 0.982; that for `O=c1[nH]c(=O)n([C@H]2C[C@H](O)[C@@H](CO)O2)cc1C(F)(F)F` [Trifluridine] (20 µM) was 1.02; that for `CCOC(=O)NNc1nncc2ccccc12` [Todralazine hydrochloride] (20 µM) was 0.506.

The subject of the next assay is Ruminococcus gnavus DSM 108212. Described as above. The note with it: incubation time: 27 h, anaerobic, 37 °C. A digest of the protocol: as §1
Take `CC(N)(Cc1ccc(O)c(O)c1)C(=O)O` (stereo not drawn) [(L) Methyldopa] (20 µM): the “fold change of Tryptamine concentration” value is 1.11.
Same read-out and setting: next, `CN[C@@H]1[C@H](O[C@H]2[C@H](O[C@H]3[C@H](O)[C@@H](O)[C@H](N=C(N)N)[C@@H](O)[C@@H]3N=C(N)N)O[C@@H](C)[C@]2(O)C=O)O[C@@H](CO)[C@H](O)[C@H]1O` [Streptomycin sulfate] (20 µM): 1.02; `CCOC(=O)c1ccc(OC(=O)CCCCCNC(=N)N)cc1` [Gabexate mesilate] (20 µM): 0.865; `NS(=O)(=O)c1cc(C(=O)O)c(NCc2ccco2)cc1Cl` [Furosemide] (20 µM): 1.01.
On the same count and under the same terms, the value for `CC(C)(Oc1ccc(Cl)cc1)C(=O)O` [Clofibric acid] (20 µM) was 1; that for `Cc1ccc(C(C)NC(=O)[C@@H](NC(=O)OC(C)C)C(C)C)cc1` (stereo partly drawn) (20 µM) was 1.03; that for `COC(c1ccccc1)(c1ccccc1)[C@H](Oc1nc(C)cc(C)n1)C(=O)O` [Ambrisentan] (20 µM) was 1.02.
Take `CN1CCN(CCCN2c3ccccc3Sc3ccc(C(F)(F)F)cc32)CC1` [Trifluoperazine dihydrochloride] (20 µM): the “fold change of Tryptamine concentration” value was 0.93.
With `C[N+](C)(CCOc1ccccc1)Cc1ccccc1.O=C([O-])c1cc2ccccc2cc1O` [Bephenium hydroxynaphthoate] (20 µM), the “fold change of Tryptamine concentration” value is 1.04.
Same read-out and setting: the value for `c1ccc2cc3c(ccc4ccccc43)cc2c1` [Benz[a]anthracene] (20 µM) was 1.12; that for `C[C@H]1C[C@H]2[C@@H]3CCC4=CC(=O)C=C[C@]4(C)[C@@]3(F)[C@@H](O)C[C@]2(C)[C@@]1(O)C(=O)CO` [Betamethasone] (20 µM) was 1.01; that for `NC[C@H]1O[C@H](O[C@H]2[C@H](O[C@@H]3O[C@H](CO)[C@@H](O)[C@H]3O)[C@@H](O)[C@H](N)C[C@@H]2N)[C@H](N)[C@@H](O)[C@@H]1O` [Ribostamycin sulfate salt] (20 µM) was 0.996.
For the molecule `CCOC(=O)C1=C[C@]2(CC)CCCN3CCc4c(n1c1ccccc41)[C@@H]32` [Vinpocetine] (20 µM), the “fold change of Tryptamine concentration” value was 0.955.
The same measure, in the same setting: next, `CCOC1O[C@H]([C@@H](COCc2ccccc2)OCc2ccccc2)[C@H](OCc2ccccc2)[C@H]1O` (stereo partly drawn) [Tribenoside] (20 µM): 0.966; `NCCCC[C@H](N[C@@H](CCc1ccccc1)C(=O)O)C(=O)N1CCC[C@H]1C(=O)O` [Lisinopril] (20 µM): 0.981; `CC(C)(C)NC[C@H](O)c1ccc(O)c(CO)c1` [Levalbuterol hydrochloride] (20 µM): 0.89.
Still for that read-out and setting: the value for `O=C(CCCl)NCc1ccccc1` [Beclamide] (20 µM) was 1.02; that for `Cc1onc(-c2ccccc2Cl)c1C(=O)N[C@@H]1C(=O)N2[C@@H]1SC(C)(C)[C@@H]2C(=O)O` [Cloxacillin sodium salt] (20 µM) was 0.0749 (active); that for `CCN1CCCC1CNC(=O)c1cc(S(N)(=O)=O)ccc1OC` (stereo not drawn) [Sulpiride] (20 µM) was 1.03.
For the molecule `CCOc1ccc(NC(N)=O)cc1` [(4-Ethoxyphenyl)urea] (50 µM), the “fold change of Tryptamine concentration” value is 0.999.
The same measure, in the same setting: next, `O=C1OC(CN2CCOCC2)CN1/N=C/c1ccc([N+](=O)[O-])o1` (stereo not drawn) [Furaltadone hydrochloride] (20 µM): 0.852.
On the same count and under the same terms, the value for `Cc1cc(N)c2ccccc2[n+]1CCCCCCCCCC[n+]1c(C)cc(N)c2ccccc21` [Dequalinium dichloride] (20 µM) was 0.896.
